Measurements reported in PubChem BioAssay (NCI).
The panel holds about 83,000 compounds, 20% with a hit somewhere; the sample as a whole holds those more often.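 Treatment: one concentration, 48 hours, 96-well format. Scoring: percent growth, with anything below 10 considered active.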 A number with no mark means an inactive call. The source made the active and inactive calls.

These molecules were tested on M14 melanoma (assay: NCI-60 one-dose screen, 48 h (100 = growth as untreated, 0 = no growth, -100 = all killed)). Details: 10 µM unless noted.
Protocol: Growth inhibition of the M14 human tumor cell line is measured as a screen for anti-cancer activity. Cells are grown in 96 well plates and exposed to the test compound for 48 hours. Compounds are tested at a single concentration, which is 10^-5 M for most compounds. The reported endpoint is percent growth (GI% or GIPRCNT), where numbers from 0 - 100% represent growth inhibition, and numbers from -100% - 0 represent cell death. For example, a value of 40 represents 60% growth inhibition. A value of 0 means no net growth occurred over the course of the experiment. A value of -40 indicates 40% of cells at the beginning of the experiment died by the end of the experiment. A value of -100 means all cells are dead at the end of the experiment.
NCI-60 Human Tumor Cell Lines Screen was performed using the standard one-dose NCI protocol, which is described in more detail at https://dtp.cancer.gov/discovery_development/nci-60/default.htm.
Compounds with GIPRCNT values below 10 were considered active. Activity score was based on GIPRCNT using the following formula: […]
Score is 0 for GIPRCNT values of 100 or above, 50 for GIPRCNT values of 0, and 100 for GIPRCNT values of -100.

SMILES	growth
COc1cc(CNC(=O)c2ccsc2Nc2ccnc(C(F)(F)F)c2)ccc1O	100%
COc1ccccc1CNC(=O)C1c2ccccc2C(=O)N(CC(C)C)C1c1cccs1 (stereo not given)	61.6%
Cc1ccccc1CNC(=O)C1CN(c2ccc(Cl)cc2)N(c2ccc(Cl)cc2)C1=O (stereo not given)	90.1%
FC(F)(F)c1cccc(Nc2nc(-c3ccccc3)nc3ncccc23)c1	-86.6% (active)
CCOC(=O)c1cnc2ccc(Cl)cc2c1NCCCN(C)C	2.88% (active)
Cc1ccc2sc3c(NCCCNCCO)nc4ccccc4c3c(=O)c2c1	-44.3% (active)
CCOC(=O)c1cc2c(n1Cc1cc(OC)cc(OC)c1)-c1oncc1CCC2	25.3%
COc1cc(C2CC(c3ccc(Nc4nc(NCCO)nc(N5CCOCC5)n4)cc3)=NN2c2cc(Cl)cc(Cl)c2)cc(OC)c1OC (stereo not given)	64.9%
O=C(N/N=C/c1ccccc1Cl)C(=O)Nc1cccc(C(F)(F)F)c1	105%
O=CCCCC(O)C=O (stereo not given)	105%
CCOC(=O)CSc1c(-c2ccccc2)c2cc(Cl)ccc2[nH]c1=O	104%
CNC(=O)c1cc(Oc2ccc(CC(=O)Nc3cc(C(C)(C)C)cn3C)cc2)ccn1	84.7%
CCOc1cccc(/C=N/NC(=O)C(=O)Nc2cccc(C(F)(F)F)c2)c1O	13.2%
Cc1ccc(NCCNCC(O)CO)c2c(=O)c3ccccc3sc12 (stereo not given)	-71% (active)
NCCCNc1nc2ccccc2c2c(=O)c3cc(F)ccc3sc12	-55.5% (active)
O=C(Nc1ncc(Cc2cccc(C(F)(F)F)c2)s1)C1COc2ccccc2O1 (stereo not given)	88.5%
COc1ccc(-c2cn[nH]c2-c2ccc(OC)c(O)c2)cc1	64.2%
O=C(/C=C/c1ccccn1)c1ccc(OCc2nnc(-c3ccc(Cl)cc3)o2)cc1	31.1%
CN1C(=O)N(C)C2C1NN=c1s/c(=C\c3ccc(Cl)cc3Cl)c(=O)n12 (stereo not given)	7.37% (active)
O=C(c1nc2ccccc2[nH]1)C1[C@@H](c2cccc(O)c2)C2CC3CCCCC3N2[C@@]12C(=O)Nc1cc(Cl)ccc12 (stereo not given in full)	29.2%

SMILES	growth
O=C1c2cc(Cl)ccc2Oc2cc([N+](=O)[O-])ccc2N1c1ccc(F)cc1F	99.2%
C1=CC2(C=C1)OC21CCC2(C=CC3(C2)OC3C2CCCCC2)CC1 (stereo not given)	102%
CCCCc1c(CCC)c(=N)c2ccccc2n1C	55.3%
COc1ccc(/C(C#N)=C/c2nc3c(N4CCOCC4)nc(Cl)nc3n2C)cc1OC	-49.1% (active)
O=c1oc2ccc(-c3ccc(F)cc3F)cc2c(=O)n1-c1cccc(C(F)(F)F)c1	18.3%
Cc1ccc(Nc2nc(N)c3ccccc3n2)cc1Cl	80.3%
COc1ccccc1C1=C(Br)C(=O)c2nc(C)ccc2C1=O	93.7%
O=C(CN1C=NC2C(N3CCOCC3)=NC=NC21)c1cccc2ccccc12 (stereo not given)	105%
C[n+]1c2ccccc2nc2ccc(NCCO)cc21	92.8%
O=C(COc1cc(O)c2c(=O)cc(-c3ccccc3)oc2c1)Nc1ccccc1C(F)(F)F	70.6%
COc1ccc(-c2cc(=O)c3c(OC)c4ccoc4c(/C=C/C=O)c3o2)cc1	28.4%
NCCOc1ccccc1/C=C1\c2ccccc2-c2ccc([N+](=O)[O-])cc21	0.981% (active)
COc1ccc(S(=O)(=O)N(Cc2ccc3c(n2)C=CC(C)(C)O3)C2CCC2)cc1OC	-59.1% (active)
COc1cccc(/C=C/C(=O)c2c(C)nc3ccccc3c2/C=C/c2ccccc2)c1OC	36.3%
COc1ccc(Nc2nc(N/N=C/c3ccc(O)cc3)nc(Nc3ccc([N+](=O)[O-])cc3)n2)cc1	108%
Clc1ccc(Oc2ccc(Nc3ncnc4onc(-c5ccccc5)c34)cc2)c(Cl)c1	95.6%
CC1=C(CC(=O)c2cccc([N+](=O)[O-])c2)C(=O)c2ccccc2C1=O	-41.9% (active)
CCN1CCN(C(=S)SCC(=O)Nc2nc3ccc(C)cc3s2)CC1	124%
CCN(CC)CCNC(=O)C(Cl)=C1C(Cl)=C(Cl)C(Cl)=C1Cl	38.7%
CC(=Nc1ccccc1)C1=C(O)C(Cc2ccc(F)cc2)NC1=O (stereo not given)	12.8%
